In general, AC50 refers to the midpoint of the concentration-response curve, whichever way the signal moves.

Results filed as inconclusive are left out. The source made the active and inactive calls. Rule for the calls, unless noted: active = hit-call score of the fitted dose curve at least 0.9, where 1 is the maximum; inconclusive = response in the unintended direction; inactive = score below 0.9.

In assay [1] the target is rat Somatostatin Receptor (SST), Sstr1 (gene 25033) (UniProt P28646). In words: NVS_GPCR_rSST: NovaScreen (NVS) G Protein-Coupled Receptor Assay for rat Somatostatin Receptor (SST) (AID 2283314). An outline of the steps: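 Rat forebrain membranes; radioligand displacement read by filter-based scintillation counting 1 h after dosing. Primary screen in duplicate at 25 uM. Actives (e.g., 30% inhibition) were rerun as concentration-response to 50 uM max and fitted against DMSO.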

The target of assay [2] is rat Neonicotinoid receptor (NNR), Chrna7 (gene 25302) (UniProt Q05941). In words: NVS_LGIC_rNNR_BungSens: NovaScreen (NVS) Ligand-Gated Ion Channel Assay for rat Neonicotinoid receptor (NNR) (AID 2283315). An outline of the steps: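 Radioligand displacement binding on rat cortical membranes, 2.5 h incubation, filtration and scintillation counting. Loss of specific binding fitted relative to DMSO.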

Assay [3] deals with rat Opioid Receptor, Non-selective Binding, Oprm1 (gene 25601) (UniProt P33535). In words: NVS_GPCR_rOpiate_NonSelective: NovaScreen (NVS) G Protein-Coupled Receptor Assay for rat Opioid Receptor, Non-selective Binding (AID 2283318). An outline of the steps: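 Rat forebrain membranes, cell-free radioligand binding with filter-based scintillation counting, read 1.5 h after dosing. Primary screen in duplicate at 25 uM; actives retested in concentration series. Loss of signal versus DMSO baseline scored.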
Sequence of rat Opioid Receptor, Non-selective Binding, Oprm1 (gene 25601) (P33535 whole entry, looked up): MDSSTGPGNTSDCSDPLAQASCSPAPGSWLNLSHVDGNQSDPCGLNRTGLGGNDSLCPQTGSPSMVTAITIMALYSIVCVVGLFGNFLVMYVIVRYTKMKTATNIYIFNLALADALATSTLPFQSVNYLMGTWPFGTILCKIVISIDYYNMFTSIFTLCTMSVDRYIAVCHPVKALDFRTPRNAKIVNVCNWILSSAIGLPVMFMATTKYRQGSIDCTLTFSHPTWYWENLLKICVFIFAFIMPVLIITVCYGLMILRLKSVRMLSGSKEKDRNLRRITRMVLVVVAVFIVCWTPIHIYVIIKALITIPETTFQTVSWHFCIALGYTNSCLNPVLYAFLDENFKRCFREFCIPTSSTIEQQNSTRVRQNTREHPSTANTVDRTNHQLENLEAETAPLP

Assay [4] in a line: NVS_IC_rCaDHPRCh_L: NovaScreen (NVS) Ion Channel Assay for rat Calcium Channel, Type L, Dihydropyridine Site (CaDHPRCh_L) (AID 2283320). An outline of the steps: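 Radioligand binding to dihydropyridine site on rat cortical membranes, filter-based scintillation counting, 1 h after dosing. Screened in duplicate at 25 uM; actives rerun in concentration-response up to 50 uM. Loss of signal versus DMSO baseline.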

Assay [5] addresses Sodium channel protein type 1 subunit alpha (Rattus norvegicus) (UniProt P04774). Put plainly: NVS_IC_rNaCh_site2: NovaScreen (NVS) Ion Channel Assay for rat Sodium Channel, Site 2 (NaCh) (AID 2283322).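 Note: hit means loss of radioligand binding signal relative to DMSO so AC50 marks displacement.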 An outline of the steps: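 Membranes: rat forebrain. Format: competitive radioligand displacement, filter separation, scintillation readout, 1 h exposure. Primary screen in duplicate at 25 uM; actives retested in concentration series.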

Assay [6] deals with bovine Gamma-Aminobutyric Acid Type A Receptor BDZ, alpha 5 site (GABARa5), GABRA5 (gene 523515) (UniProt Q08E50). Put plainly: NVS_LGIC_bGABARa5: NovaScreen (NVS) Ligand-Gated Ion Channel Assay for bovine Gamma-Aminobutyric Acid Type A Receptor BDZ, alpha 5 site (GABARa5) (AID 2283323). An outline of the steps: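 Radioligand competitive displacement binding on bovine hippocampal membranes, read 1 hr after dosing by filter-based scintillation counting. Primary screen at 25 uM in duplicate; actives (e.g. ≥30% inhibition) then run in concentration-response up to 50 uM.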

Assay [7] addresses Voltage-gated inwardly rectifying potassium channel KCNH2 (Homo sapiens) (UniProt Q12809). Put plainly: NVS_IC_hKhERGCh: NovaScreen (NVS) Ion Channel Assay for human Potassium Channel ERG (KhERGCh) (AID 2283333). An outline of the steps: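 Cell-free radioligand competition binding on hERG protein extracted from CHO cells, read by filter-based scintillation counting 0.75 h after dosing. Primary screen at 25 uM in duplicate, actives followed in concentration series. Signal loss fitted versus DMSO.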

Assay [8] deals with rat Peripheral-type Benzodiazepine Receptor (PBR), Tspo (gene 24230) (UniProt P16257). Put plainly: NVS_MP_rPBR: NovaScreen (NVS) Membrane Protein Assay for rat Peripheral-type Benzodiazepine Receptor (PBR) (AID 2283335). An outline of the steps:
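Rat kidney membranes; radioligand binding with displacement, filter-based scintillation counting, 1 h incubation. Primary screen in duplicate at 25 uM, actives followed in concentration series; loss of binding vs DMSO.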

Assay [9] deals with rat Glutamate, AMPA Site (AMPA), Gria1 (gene 50592) (UniProt P19490). Put plainly: NVS_LGIC_rAMPA: NovaScreen (NVS) Ligand-Gated Ion Channel Assay for rat Glutamate, AMPA Site (AMPA) (AID 2283324). An outline of the steps: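 Rat forebrain membranes; radioligand binding read 1 h after dosing by filtration and scintillation counting. Duplicate single-point screen at 25 uM, then concentration-response to 50 uM for threshold hits (e.g. 30% inhibition); loss of signal vs DMSO.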
Sequence of rat Glutamate, AMPA Site (AMPA), Gria1 (gene 50592) (P19490 whole entry, looked up): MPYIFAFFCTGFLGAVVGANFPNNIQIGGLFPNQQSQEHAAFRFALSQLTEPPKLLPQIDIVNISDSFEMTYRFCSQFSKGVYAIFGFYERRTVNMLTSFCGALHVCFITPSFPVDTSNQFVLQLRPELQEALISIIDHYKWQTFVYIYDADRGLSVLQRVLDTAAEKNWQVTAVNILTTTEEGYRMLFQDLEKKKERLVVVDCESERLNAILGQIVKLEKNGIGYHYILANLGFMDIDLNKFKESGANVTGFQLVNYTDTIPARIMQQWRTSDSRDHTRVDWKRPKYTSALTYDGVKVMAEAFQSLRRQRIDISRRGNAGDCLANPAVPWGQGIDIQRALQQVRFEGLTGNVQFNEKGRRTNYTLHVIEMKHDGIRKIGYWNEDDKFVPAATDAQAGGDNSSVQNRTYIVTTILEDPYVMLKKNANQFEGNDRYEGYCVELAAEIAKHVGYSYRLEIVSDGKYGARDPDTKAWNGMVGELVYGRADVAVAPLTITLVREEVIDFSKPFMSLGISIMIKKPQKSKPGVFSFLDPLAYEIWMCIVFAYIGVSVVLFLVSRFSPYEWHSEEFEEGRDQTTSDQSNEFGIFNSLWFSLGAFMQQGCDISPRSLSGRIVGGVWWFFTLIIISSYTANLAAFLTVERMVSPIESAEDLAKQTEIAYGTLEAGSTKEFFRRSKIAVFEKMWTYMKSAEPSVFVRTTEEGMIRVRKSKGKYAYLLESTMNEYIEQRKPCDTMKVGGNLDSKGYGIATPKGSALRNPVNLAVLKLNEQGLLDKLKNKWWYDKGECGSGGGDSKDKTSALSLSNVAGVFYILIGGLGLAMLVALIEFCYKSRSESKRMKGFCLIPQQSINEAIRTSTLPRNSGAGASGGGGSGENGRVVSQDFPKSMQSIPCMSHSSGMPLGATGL

Assay [10] has as its target Small conductance calcium-activated potassium channel protein 1 (Rattus norvegicus) (UniProt P70606). In words: NVS_IC_rKCaCh: NovaScreen (NVS) Ion Channel Assay for rat Potassium Channel, Ca2+ Act., VI (KCaCh) (AID 2283336). An outline of the steps: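 Radioligand binding to rat forebrain membranes, cell-free, read 1 hour after dosing by filter-based scintillation counting. Compounds first run in duplicate at 25 uM, actives then in concentration series; loss of signal vs DMSO indicates displacement.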

Assay [11] concerns the target rat Gamma-Aminobutyric Acid Type A Receptor, Non-Selective (GABAR-NonSelective), Gabra1 (gene 29705) (UniProt P62813). In words: NVS_LGIC_rGABAR_NonSelective: NovaScreen (NVS) Ligand-Gated Ion Channel Assay for rat Gamma-Aminobutyric Acid Type A Receptor, Non-Selective (GABAR-NonSelective) (AID 2283326). An outline of the steps: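 Radioligand displacement on rat whole-brain extract, 1 h, filter scintillation readout; signal loss fitted versus DMSO. Primary screen in duplicate at 25 uM; hits (e.g. ≥30% inhibition) retested in concentration-response up to 50 uM.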

For assay [12], the target named is Glutamate receptor ionotropic, kainate 1 (Rattus norvegicus) (UniProt P22756). Put plainly: NVS_IC_rKAR: NovaScreen (NVS) Ion Channel Assay for rat Kainic Acid Receptors (KAR) (AID 2283334; active = hit-call score of the fitted dose curve at least 0.9, where 1 is the maximum; inactive = score below 0.9). An outline of the steps:
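Radioligand displacement binding using rat forebrain membranes, 1 h incubation, filter-based scintillation counting. Screened in duplicate at 25 uM, with actives retested in concentration-response up to 50 uM; fitted against DMSO.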

Assay [13] concerns the target human Serotonin, 5-Hydroxytryptamine Receptor 3 (5HT3), HTR3A (gene 3359) (UniProt P46098). In words: NVS_LGIC_h5HT3: NovaScreen (NVS) Ligand-Gated Ion Channel Assay for human Serotonin, 5-Hydroxytryptamine Receptor 3 (5HT3) (AID 2283325). An outline of the steps:
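Radioligand displacement binding to human 5-HT3 from HEK293 membranes, read by filter-based scintillation counting after 1 h. Screen at 25 uM in duplicate; chemicals passing threshold were retested in concentration-response up to 50 uM.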

The next assay relates to NCBI gene 24521. In words: NVS_IC_rKATPCh: NovaScreen (NVS) Ion Channel Assay for rat Potassium Channel, ATP-Sensitive (KATPCh) (AID 2283319). An outline of the steps:
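Rat cortical membranes; radioligand binding at ATP-sensitive K channel site, filter-based scintillation counting 2 h after dosing. Single-point duplicate screen at 25 uM, hits rerun in concentration-response up to 50 uM; loss of signal versus DMSO.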

For assay [14], the target named is rat Glutamate, NMDA Agonist Site (GluNMDA), Grin1 (gene 24408) (UniProt P35439). In words: NVS_LGIC_rGluNMDA_Agonist: NovaScreen (NVS) Ligand-Gated Ion Channel Assay for rat Glutamate, NMDA Agonist Site (GluNMDA) (AID 2283327). An outline of the steps:
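Rat forebrain membranes, radioligand binding in the agonist-site protocol; 1 h after dosing; filter-based scintillation counting. Single-concentration duplicate screen at 25 uM, then concentration-response up to 50 uM for actives; gain-of-signal vs DMSO.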

For assay [15], the target named is rat Vasopressin 1 Receptor (V1), Avpr1a (gene 25107) (UniProt P30560). In words: NVS_GPCR_rV1: NovaScreen (NVS) G Protein-Coupled Receptor Assay for rat Vasopressin 1 Receptor (V1) (AID 2283316). An outline of the steps: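 Radioligand binding on rat liver membranes, 1.5 h incubation, filter-based scintillation counting. Single 25 uM screen in duplicate; chemicals meeting threshold (e.g. 30% inhibition) run in concentration-response up to 50 uM.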

For assay [16], the target named is human Peripheral-type Benzodiazepine Receptor (PBR), TSPO (gene 706) (UniProt P30536). In words: NVS_MP_hPBR: NovaScreen (NVS) Membrane Protein Assay for human Peripheral-type Benzodiazepine Receptor (PBR) (AID 2283331).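 Note: hits reduce radioligand binding relative to DMSO baseline.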 An outline of the steps:
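Radioligand displacement on human colonic cell membranes, 1 h incubation; bound radioactivity by filtration and scintillation counting. Primary screen in duplicate at 25 uM single concentration, actives followed up in concentration series; loss of binding versus DMSO.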

Sequence of human Serotonin, 5-Hydroxytryptamine Receptor 3 (5HT3), HTR3A (gene 3359) (P46098 whole entry, looked up): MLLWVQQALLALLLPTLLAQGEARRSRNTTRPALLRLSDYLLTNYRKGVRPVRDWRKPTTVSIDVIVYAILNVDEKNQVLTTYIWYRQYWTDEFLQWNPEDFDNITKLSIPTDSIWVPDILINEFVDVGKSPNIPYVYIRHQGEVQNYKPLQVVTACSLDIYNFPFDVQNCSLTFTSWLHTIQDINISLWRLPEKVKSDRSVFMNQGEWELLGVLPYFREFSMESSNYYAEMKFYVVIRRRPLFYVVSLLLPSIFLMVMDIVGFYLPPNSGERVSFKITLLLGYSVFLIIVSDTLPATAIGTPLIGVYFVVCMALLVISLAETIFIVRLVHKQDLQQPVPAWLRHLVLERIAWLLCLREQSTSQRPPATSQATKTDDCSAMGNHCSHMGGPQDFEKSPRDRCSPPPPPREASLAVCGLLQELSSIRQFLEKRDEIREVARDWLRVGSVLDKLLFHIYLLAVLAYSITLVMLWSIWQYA
Sequence of rat Peripheral-type Benzodiazepine Receptor (PBR), Tspo (gene 24230) (P16257 whole entry, looked up): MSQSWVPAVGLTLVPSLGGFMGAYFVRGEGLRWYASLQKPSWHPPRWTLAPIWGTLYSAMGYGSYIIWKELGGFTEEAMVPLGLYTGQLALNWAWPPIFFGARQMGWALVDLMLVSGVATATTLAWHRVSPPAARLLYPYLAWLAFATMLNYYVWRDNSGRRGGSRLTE
Sequence of human Peripheral-type Benzodiazepine Receptor (PBR), TSPO (gene 706) (P30536 whole entry, looked up): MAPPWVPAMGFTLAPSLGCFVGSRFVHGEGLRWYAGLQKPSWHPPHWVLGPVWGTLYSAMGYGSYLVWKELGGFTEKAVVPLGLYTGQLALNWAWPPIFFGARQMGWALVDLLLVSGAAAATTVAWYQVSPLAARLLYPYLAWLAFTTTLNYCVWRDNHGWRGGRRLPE
Sequence of Voltage-gated inwardly rectifying potassium channel KCNH2 (Homo sapiens) (Q12809 whole entry, looked up): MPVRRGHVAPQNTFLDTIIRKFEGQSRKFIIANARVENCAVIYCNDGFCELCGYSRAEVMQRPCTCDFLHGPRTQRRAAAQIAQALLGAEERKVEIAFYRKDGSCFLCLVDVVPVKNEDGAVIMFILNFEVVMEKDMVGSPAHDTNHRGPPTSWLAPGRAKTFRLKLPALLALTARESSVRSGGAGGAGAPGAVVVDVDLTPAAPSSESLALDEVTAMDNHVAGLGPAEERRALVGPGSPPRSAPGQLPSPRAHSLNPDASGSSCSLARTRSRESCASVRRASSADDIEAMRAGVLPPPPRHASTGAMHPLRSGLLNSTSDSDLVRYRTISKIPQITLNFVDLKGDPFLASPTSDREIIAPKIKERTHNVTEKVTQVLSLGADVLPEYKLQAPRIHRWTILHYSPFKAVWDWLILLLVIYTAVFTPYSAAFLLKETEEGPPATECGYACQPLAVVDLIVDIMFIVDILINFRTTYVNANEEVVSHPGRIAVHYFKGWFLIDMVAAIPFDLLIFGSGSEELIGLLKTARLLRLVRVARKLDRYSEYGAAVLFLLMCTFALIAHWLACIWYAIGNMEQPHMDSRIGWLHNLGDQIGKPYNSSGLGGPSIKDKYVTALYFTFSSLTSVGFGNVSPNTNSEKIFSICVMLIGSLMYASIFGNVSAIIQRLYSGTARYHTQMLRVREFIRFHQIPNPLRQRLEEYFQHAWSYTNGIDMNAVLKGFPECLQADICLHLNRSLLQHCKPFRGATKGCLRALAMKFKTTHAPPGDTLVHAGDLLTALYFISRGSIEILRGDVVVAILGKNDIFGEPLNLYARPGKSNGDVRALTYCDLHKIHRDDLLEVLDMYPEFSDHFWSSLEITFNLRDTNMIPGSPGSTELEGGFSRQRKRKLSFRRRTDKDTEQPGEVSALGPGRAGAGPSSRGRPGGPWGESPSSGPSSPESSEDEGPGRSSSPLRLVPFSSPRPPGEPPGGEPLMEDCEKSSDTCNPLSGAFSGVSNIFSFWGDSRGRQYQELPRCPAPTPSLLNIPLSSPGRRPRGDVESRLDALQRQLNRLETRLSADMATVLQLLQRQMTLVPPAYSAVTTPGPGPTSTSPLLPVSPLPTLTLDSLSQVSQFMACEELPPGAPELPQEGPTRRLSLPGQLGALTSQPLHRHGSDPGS
Sequence of Small conductance calcium-activated potassium channel protein 1 (Rattus norvegicus) (P70606 whole entry, looked up): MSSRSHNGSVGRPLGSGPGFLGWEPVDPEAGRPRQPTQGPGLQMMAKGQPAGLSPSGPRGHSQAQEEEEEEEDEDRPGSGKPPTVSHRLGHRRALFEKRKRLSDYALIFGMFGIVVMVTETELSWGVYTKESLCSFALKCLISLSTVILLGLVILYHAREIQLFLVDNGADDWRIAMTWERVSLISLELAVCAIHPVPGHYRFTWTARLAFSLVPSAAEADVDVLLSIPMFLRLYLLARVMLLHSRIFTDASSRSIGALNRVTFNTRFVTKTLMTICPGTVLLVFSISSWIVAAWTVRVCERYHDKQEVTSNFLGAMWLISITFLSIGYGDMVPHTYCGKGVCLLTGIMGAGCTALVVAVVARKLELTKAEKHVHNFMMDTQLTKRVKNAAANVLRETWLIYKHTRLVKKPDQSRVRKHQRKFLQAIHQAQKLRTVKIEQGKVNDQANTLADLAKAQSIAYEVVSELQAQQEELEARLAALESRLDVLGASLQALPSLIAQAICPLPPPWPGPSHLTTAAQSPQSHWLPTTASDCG
Sequence of Glutamate receptor ionotropic, kainate 1 (Rattus norvegicus) (P22756 whole entry, looked up): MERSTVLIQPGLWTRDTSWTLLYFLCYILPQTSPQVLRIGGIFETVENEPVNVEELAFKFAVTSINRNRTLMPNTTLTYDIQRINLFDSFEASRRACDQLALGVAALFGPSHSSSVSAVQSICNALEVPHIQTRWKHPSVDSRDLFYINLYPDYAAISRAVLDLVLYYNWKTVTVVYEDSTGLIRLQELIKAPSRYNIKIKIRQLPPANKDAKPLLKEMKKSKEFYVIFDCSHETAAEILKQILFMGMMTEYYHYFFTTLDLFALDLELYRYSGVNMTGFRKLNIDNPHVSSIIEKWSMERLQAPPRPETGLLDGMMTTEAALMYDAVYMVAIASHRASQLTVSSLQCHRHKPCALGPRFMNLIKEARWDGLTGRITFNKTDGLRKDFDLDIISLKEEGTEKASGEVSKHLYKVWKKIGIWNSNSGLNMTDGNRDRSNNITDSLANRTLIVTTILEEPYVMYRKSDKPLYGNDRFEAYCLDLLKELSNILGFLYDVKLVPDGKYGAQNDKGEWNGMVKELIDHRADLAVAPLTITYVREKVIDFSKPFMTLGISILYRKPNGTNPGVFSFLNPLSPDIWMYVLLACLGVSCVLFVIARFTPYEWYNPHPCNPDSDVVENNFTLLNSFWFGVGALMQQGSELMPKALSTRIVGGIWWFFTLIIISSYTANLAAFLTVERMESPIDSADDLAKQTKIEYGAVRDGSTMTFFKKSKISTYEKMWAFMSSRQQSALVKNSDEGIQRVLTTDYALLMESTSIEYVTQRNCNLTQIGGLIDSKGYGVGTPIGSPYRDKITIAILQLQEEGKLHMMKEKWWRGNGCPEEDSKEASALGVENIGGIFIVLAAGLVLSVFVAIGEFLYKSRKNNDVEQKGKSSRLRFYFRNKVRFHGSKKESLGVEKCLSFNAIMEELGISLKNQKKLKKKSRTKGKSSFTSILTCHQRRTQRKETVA

In the case of `c1ccc(C(O[C@@H]2CCCN(CCc3ccc4c(c3)OCO4)C2)c2ccccc2)cc1`, the AC50 in assay [1] was 14.6 µM (active); in assay [3], 2.71 µM (active); in assay [4] it was 6.43 µM (active); in assay [5], 0.832 µM (active). In addition, the compound was classed as inactive in assay [2], in assay [6], in [7] and in assay [8].
For `CCc1cccc(CC)c1N`, the compound was called inactive in [9].
In the case of `CC1(C)C(=O)N(Cl)C(=O)N1Cl`, the outcome in assay [10] was inactive.
As to `NC(=O)N1c2ccccc2C=Cc2ccccc21`, the result in assay [5] was inactive. Moreover, the AC50 in [11] is 4.66 µM (active).
Turning to `OCc1ccccc1`, the outcome in [10] was inactive.
`O=C(O)c1cccc(C[C@@H]2COc3ccc(OCc4nc5cc(F)ccc5s4)cc3[C@@H]2O)c1`: the compound was classed as inactive in assay [12].
Take `Cc1nccn1-c1ccc(Sc2cccc(C3(C(N)=O)CCOCC3)c2)cc1`: the result in [3] was inactive. The half-maximal activity concentration (AC50) in [5] was 17.7 µM (active).
For `CCCOc1ccc(S(=O)(=O)N2CCN(CC)CC2)cc1-c1nc2c(CC)n(Cc3ccccn3)nc2c(=O)[nH]1`, the compound was classed as inactive in [6].
As for `O=c1[nH]cnc2c1ncn2[C@H]1CC[C@@H](CO)O1`, the call in assay [13] was inactive.
Take `CCn1nc(C)c2c1C(=O)NCC(c1ccc(O)cc1)=N2`: the call (in assay [3]; with NCBI gene 24521; in assay [4]; in assay [5]; in [13]; in assay [14]) was inactive.
`CCN(CC)C(=S)SSC(=S)N(CC)CC`: the results for the AC50 in assay [15], in [16] and in assay [8] were 15.6 µM (active), 3.21 µM (active) and 0.31 µM (active), respectively. Besides, the outcome in assay [9] and in [13] was inactive.
For the compound `Cc1ncc([C@@H](CCCCCCc2ccc3c(n2)NCCC3)CC(=O)O)cn1`, the AC50 in assay [3] was 25 µM (active).
For the compound `O=C(O)c1cccc(C(=O)O)c1`, the result in the assay on NCBI gene 24521 was inactive.
As to `CC(C)C(=O)Nc1ccc([N+](=O)[O-])c(C(F)(F)F)c1`, in assay [16], the result was inactive. In addition, the AC50 in [8] is 4.95 µM (active).
On to `OC[C@H]1O[C@@](CO)(O[C@H]2O[C@H](CO)[C@@H](O)[C@H](O)[C@H]2O)[C@@H](O)[C@@H]1O`, for which the compound was classed as inactive in assay [7] and in [12].

Values taken from PubChem BioAssay (EPA / NIEHS).
